Assay results from PubChem BioAssay (Tox21).
“And” between values parts separate entries of the source, which are not always exact repeats. Equal values may be shown once. Inconclusive results are not listed. The source holds several records for some structures; these can differ, active in one and inactive in another. The source made the active and inactive calls. Unless noted, the call rests on the fitted dose curve.

What was measured:
[1] = Nuclear factor erythroid 2-related factor 2/antioxidant responsive element (Nrf2/ARE) small molecule agonists: luciferase reporter gene qHTS assay in human keratinocytes (AID 1919969); further: nearly all actives have a fitted effect of over 35% in size; further: potency means the concentration at half of the fitted maximal effect
[2] = biological target: Gonadotropin-releasing hormone receptor (Homo sapiens) (UniProt P30968); assay: Human gonadotropin-releasing hormone receptor (GnRHR) small molecule agonists, calcium flux assay in GnRHR-HEK293 cells (AID 1920063); further: nearly all actives have a fitted effect of over 35% in size; further: potency means the concentration at half of the fitted maximal effect
Summary of the method: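 Cells: HEK293 stably expressing human GnRHR. Steps: overnight (18 h) culture, 1 h calcium dye loading at 37 C, compound addition, kinetic fluorescence read at 480/540 nm. Each compound tested at 15 concentrations in triplicate.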

[3] = biological target: KiSS-1 receptor (Homo sapiens) (UniProt Q969F8); assay: Human kisspeptin (KISS1R) small molecule agonists, calcium flux assay in KISS1R-HEK293 cells (AID 1920064; active means well fitted activation curve with a large enough effect in the repeat runs; further: potency means the concentration at half of the fitted maximal effect)
Summary of the method: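 Cells plated and incubated 18 h; dye added, 1 h at 37 C; compounds in DMSO pinned in; signal read at 480/540 nm every second for 3 min. Each compound tested at 15 concentrations in triplicate.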

[4] = G protein-coupled receptor (GPCR) small molecule agonists, calcium flux assay: HEK293 wild type cell line counter screen (AID 1920065); further: potency means the concentration at half of the fitted maximal effect
Summary of the method: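 Counter-screen of the Tox21 10K library for non-specific calcium release: dye-loaded cells received compounds in DMSO and were monitored by kinetic fluorescence (480/540 nm, 3 min). Fifteen concentrations, run in triplicate.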

[5] = p53 small molecule agonists, cell-based qHTS assay with human liver microsomes: qHTS cell viability counter screen (AID 1963579); further: nearly all actives have a fitted effect of over 45% in size
Summary of the method: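 In this multiplexed counter screen, the reporter plates were subsequently treated with CellTiter-Glo so that cell viability, reflected by luminescence, could be recorded for p53RE-bla cells dosed 16 h with compounds under microsomal activation (HLM and NADPH).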

[6] = p53 small molecule agonists, cell-based qHTS assay with rat liver microsomes: qHTS cell viability counter screen (AID 1963580); further: nearly all actives have a fitted effect of over 45% in size
Summary of the method: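 HCT-116 p53RE-bla, 4,000 cells/well, 5 h pre-incubation; cpd + rat liver microsomes 0.5 mg/mL + NADPH 0.5 mg/mL (final); 16 h, 37 C; CellTiter-Glo, 30 min RT; luminescence.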

[7] = p53 small molecule agonists, cell-based qHTS assay: qHTS cell viability counter screen (AID 1963581); further: nearly all actives have a fitted effect of over 45% in size
Summary of the method: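 Cells: HCT-116 with p53 response element-driven beta-lactamase. Treatment: 16 h, 37 C, compounds in DMSO. Read: CellTiter-Glo luminescence after 30 min RT.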

[8] = biological target: 5-hydroxytryptamine receptor 2A (Homo sapiens) (UniProt P28223); assay: 5-hydroxytryptamine receptor 2A (HTR2A) small molecule antagonists, cell-based qHTS assay (AID 1963586); further: nearly all actives have a fitted effect of over 45% in size
Summary of the method: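 Antagonist-mode intracellular calcium assay: DOI (4 nM) added after 5 min compound pre-incubation at room temperature to dye-loaded HTR2A-CHO cells. Fluorescence followed for 3 min, sampled every second.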

[9] = biological target: 5-hydroxytryptamine receptor 2A (Homo sapiens) (UniProt P28223); assay: 5-hydroxytryptamine receptor 2A (HTR2A) small molecule agonists, cell-based qHTS assay (AID 1963587); further: nearly all actives have a fitted effect of over 30% in size; further: potency means the concentration at half of the fitted maximal effect
Summary of the method: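 Kinetic calcium-flux fluorescence (2 min, 1 sec intervals) after compound addition in agonist mode. HTR2A-CHO cells were cultured 18 h, then dye-loaded 1 h at 37 C.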

[10] = biological target: Muscarinic acetylcholine receptor M1 (Homo sapiens) (UniProt P11229); assay: Cholinergic receptor muscarinic 1 (CHRM1) small molecule antagonists, cell-based qHTS assay (AID 1963588); further: nearly all actives have a fitted effect of over 40% in size
Summary of the method: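 CHRM1-CHO calcium-flux assay, antagonist mode. Cells were seeded 18 h, dye-loaded 1 h at 37 C and given compound for 5 min at RT, then acetylcholine was added at 50nM. FDSS fluorescence was read 3 min; 15 concentrations, three runs.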

[11] = biological target: Muscarinic acetylcholine receptor M1 (Homo sapiens) (UniProt P11229); assay: Cholinergic receptor muscarinic 1 (CHRM1) small molecule agonists, cell-based qHTS assay (AID 1963589); further: nearly all actives have a fitted effect of over 35% in size; further: potency means the concentration at half of the fitted maximal effect
Summary of the method: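 Agonist-mode qHTS in CHO cells stably carrying human muscarinic M1. Intracellular calcium is tracked by fluorescence every second after compound transfer; each compound runs at 15 concentrations in three independent runs.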

[12] = biological target: Beta-2 adrenergic receptor (Homo sapiens) (UniProt P07550); assay: Adrenergic beta2 receptor (ADRB2) small molecule antagonists, cell-based qHTS assay (AID 1963592); further: nearly all actives have a fitted effect of over 50% in size; further: potency means the concentration at half of the fitted maximal effect
Summary of the method: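 Cells (CHO, stable ADRB2 overexpression) incubated 18-20hr at 37C; compounds added from DMSO; agonist mix (1nM isoproterenol, 100uM IBMX, 25uM Ro-20-1724) added; 0.5hr RT; d2-cAMP and anti-cAMP-cryptate added; 1hr RT; 665/615 nm read.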

[13] = biological target: D(2) dopamine receptor (Homo sapiens) (UniProt P14416); assay: Dopamine D2 receptor (DRD2) small molecule agonists, cell-based qHTS assay (AID 1963594); further: nearly all actives have a fitted effect of over 35% in size; further: potency means the concentration at half of the fitted maximal effect
Summary of the method: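 cAMP accumulation in DRD2-HEK293 cells measured by HTRF after 1 h detection; compounds added 10 min before NKH477 (200nM […]) forskolin-analogue stimulation, 30 min at room temperature, with Ro20-1724 present at 0.1 mM final.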

[14] = biological target: D(2) dopamine receptor (Homo sapiens) (UniProt P14416); assay: Dopamine D2 receptor (DRD2) small molecule antagonists, cell-based qHTS assay (AID 1963595; active means well fitted inhibition curve with a large enough effect in the signal ratio in the repeat runs, with a control signal flat; the % refers to the signal ratio)
Summary of the method: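 In this cell-based antagonist screen, compounds act for 10 min at room temperature before a 30 min challenge with 12 nM quinpirole and 200 nM NKH477. cAMP is quantified by HTRF competition in DRD2-HEK293 cells containing 0.1 mM Ro20-1724.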

[15] = cAMP Responsive Elements (CRE) small molecule agonists, cell-based qHTS assay (AID 1963590)
Summary of the method: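 Agonist mode qHTS in CRE-bla HEK 293T cells: compounds dosed from DMSO for 3 h at 37 C/5% CO2, followed by LiveBLAzer B/G FRET substrate for 2 h at room temperature.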

[16] = cAMP Responsive Elements (CRE) small molecule antagonists, cell-based qHTS assay (AID 1963591; active means well fitted inhibition curve with a large enough effect in the signal ratio in the repeat runs, not every such curve was filed as active; the % refers to the signal ratio; further: potency means the concentration at half of the fitted maximal effect)
Summary of the method: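 Antagonist mode: test compounds are co-incubated with the adenylyl cyclase activator NKH477 (0.25 uM final) on CRE-bla HEK293T cells for 3 h at 37 °C, followed by LiveBLAzer substrate loading.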

[17] = biological target: Beta-2 adrenergic receptor (Homo sapiens) (UniProt P07550); assay: Adrenergic beta2 receptor (ADRB2) small molecule agonists, cell-based qHTS assay (AID 1963593);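 further: CHO cells stably overexpressing human ADRB2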
Summary of the method: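 CHO cells stably over-expressing ADRB2 were plated overnight at 37C, then dosed with compounds plus a stimulation mix containing 100uM IBMX and 25uM Ro-20-1724 for 0.5hr at room temperature. cAMP was measured by HTRF competition, 1hr.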

Measured: Potency

Sequence of Beta-2 adrenergic receptor (Homo sapiens) (P07550 whole entry, looked up): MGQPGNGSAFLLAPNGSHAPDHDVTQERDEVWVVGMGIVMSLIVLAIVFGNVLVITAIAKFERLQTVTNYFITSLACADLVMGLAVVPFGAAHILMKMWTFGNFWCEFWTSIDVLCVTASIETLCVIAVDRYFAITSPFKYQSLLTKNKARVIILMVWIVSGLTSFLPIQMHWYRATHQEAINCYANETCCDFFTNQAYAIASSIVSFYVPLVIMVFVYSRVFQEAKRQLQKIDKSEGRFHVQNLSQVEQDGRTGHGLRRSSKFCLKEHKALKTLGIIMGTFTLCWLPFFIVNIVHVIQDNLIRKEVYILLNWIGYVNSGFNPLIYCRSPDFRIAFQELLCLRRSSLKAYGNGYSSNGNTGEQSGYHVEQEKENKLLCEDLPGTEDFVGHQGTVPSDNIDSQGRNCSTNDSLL
Sequence of 5-hydroxytryptamine receptor 2A (Homo sapiens) (P28223 whole entry, looked up): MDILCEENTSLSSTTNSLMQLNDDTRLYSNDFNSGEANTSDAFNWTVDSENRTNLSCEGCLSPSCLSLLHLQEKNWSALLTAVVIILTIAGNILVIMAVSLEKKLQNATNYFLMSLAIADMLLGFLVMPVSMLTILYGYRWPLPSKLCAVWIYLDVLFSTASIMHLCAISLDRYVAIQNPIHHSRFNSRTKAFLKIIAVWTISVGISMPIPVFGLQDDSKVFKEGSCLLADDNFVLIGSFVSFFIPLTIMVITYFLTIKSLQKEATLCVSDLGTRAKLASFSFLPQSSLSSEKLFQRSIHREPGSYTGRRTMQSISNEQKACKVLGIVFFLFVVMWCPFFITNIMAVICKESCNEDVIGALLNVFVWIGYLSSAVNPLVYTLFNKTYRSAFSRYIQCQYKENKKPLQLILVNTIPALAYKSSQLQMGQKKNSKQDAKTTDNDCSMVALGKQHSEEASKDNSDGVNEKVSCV
Sequence of Muscarinic acetylcholine receptor M1 (Homo sapiens) (P11229 whole entry, looked up): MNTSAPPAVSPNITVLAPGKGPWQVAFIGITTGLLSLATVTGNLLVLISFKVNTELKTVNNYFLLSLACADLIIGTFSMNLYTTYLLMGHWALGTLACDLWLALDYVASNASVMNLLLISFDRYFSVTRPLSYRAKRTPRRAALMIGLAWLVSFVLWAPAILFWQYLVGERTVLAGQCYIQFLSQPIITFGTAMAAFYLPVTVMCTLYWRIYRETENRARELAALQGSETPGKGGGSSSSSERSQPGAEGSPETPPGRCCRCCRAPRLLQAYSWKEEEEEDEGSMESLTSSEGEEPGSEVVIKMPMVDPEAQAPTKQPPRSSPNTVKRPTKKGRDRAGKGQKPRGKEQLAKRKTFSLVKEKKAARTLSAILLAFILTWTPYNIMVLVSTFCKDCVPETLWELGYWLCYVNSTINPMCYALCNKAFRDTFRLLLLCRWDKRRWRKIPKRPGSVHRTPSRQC
Sequence of Gonadotropin-releasing hormone receptor (Homo sapiens) (P30968 whole entry, looked up): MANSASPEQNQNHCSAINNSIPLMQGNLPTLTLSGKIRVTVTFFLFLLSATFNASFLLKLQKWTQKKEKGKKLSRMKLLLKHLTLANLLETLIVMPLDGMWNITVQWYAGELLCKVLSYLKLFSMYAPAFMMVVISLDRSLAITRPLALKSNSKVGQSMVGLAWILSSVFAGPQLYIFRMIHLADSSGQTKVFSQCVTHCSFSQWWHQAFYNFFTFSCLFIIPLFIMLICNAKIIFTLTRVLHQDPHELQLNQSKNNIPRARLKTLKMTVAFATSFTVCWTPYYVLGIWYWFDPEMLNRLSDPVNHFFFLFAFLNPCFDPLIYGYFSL
Sequence of D(2) dopamine receptor (Homo sapiens) (P14416 whole entry, looked up): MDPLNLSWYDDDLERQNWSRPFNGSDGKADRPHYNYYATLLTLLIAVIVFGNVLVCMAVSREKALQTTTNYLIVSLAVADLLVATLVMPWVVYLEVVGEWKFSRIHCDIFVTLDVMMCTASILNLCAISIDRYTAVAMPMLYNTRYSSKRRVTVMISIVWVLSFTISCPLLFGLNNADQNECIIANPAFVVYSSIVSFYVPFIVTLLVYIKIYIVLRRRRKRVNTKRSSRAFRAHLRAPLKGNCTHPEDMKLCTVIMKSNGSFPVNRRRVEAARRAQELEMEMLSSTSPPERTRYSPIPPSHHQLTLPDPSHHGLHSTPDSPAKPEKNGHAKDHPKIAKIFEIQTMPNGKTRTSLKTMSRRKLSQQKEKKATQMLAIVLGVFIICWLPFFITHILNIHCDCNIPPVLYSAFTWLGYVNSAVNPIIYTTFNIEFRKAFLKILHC
Sequence of KiSS-1 receptor (Homo sapiens) (Q969F8 whole entry, looked up): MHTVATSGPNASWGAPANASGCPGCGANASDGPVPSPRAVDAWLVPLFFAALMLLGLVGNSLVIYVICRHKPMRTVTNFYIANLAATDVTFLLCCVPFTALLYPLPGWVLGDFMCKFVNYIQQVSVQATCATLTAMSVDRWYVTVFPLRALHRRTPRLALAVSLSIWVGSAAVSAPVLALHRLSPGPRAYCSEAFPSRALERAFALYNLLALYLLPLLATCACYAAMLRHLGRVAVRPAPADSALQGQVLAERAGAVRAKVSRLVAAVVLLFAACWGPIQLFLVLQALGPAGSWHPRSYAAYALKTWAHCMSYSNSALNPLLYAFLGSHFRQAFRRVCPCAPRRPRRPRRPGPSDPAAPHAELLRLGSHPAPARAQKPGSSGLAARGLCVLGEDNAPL

c1cc(N(CC2CO2)CC2CO2)ccc1OCC1CO1 (configuration not stated)
active: [1] 27.3 µM and 24.3 µM
not listed: [15] | [16] | [17]
inactive: all other assays above

CC(N=C(NC#N)Nc1ccncc1)C(C)(C)C (configuration not stated)
not listed: [17]
inactive: all other assays above

CCCCCCC(O)CCCCCCCCCCC(=O)O (configuration not stated)
3.9 µM (active) and inactive: [9]
inactive: all other assays above

CC1(C)O[C@@H]2C[C@H]3[C@@H]4C[C@H](F)C5=CC(=O)C=C[C@]5(C)[C@H]4[C@@H](O)C[C@]3(C)[C@]2(C(=O)CO)O1
not listed: [8] | [9] | [10] | [11] | [14] | [15] | [16]
inactive: all other assays above

OC(CCN1CCCCC1)(c1ccccc1)C1CCCCC1 (configuration not stated)
inactive: [1] | [2] | [3] | [4] | [5] | [7] | [12] | [13]

C=CC(C)(C)CC(=O)OC
not listed: [7] | [10] | [12] | [16] | [17]
inactive: all other assays above

O=C1OC2(c3ccccc31)c1ccc(O)c(Br)c1Oc1c2ccc(O)c1Br
inactive: [1] | [5] | [6] | [7] | [8] | [10]
active: [2] 13.8 µM | [3] 7.76 µM | [4] 19.5 µM | [9] 1.55 µM | [11] 24.5 µM | [12] 68.6 µM | [13] 15.4 µM

CCN(CC)CCOc1ccc2c(c1)C(=O)c1cc(OCCN(CC)CC)ccc1-2
active: [1] 33.5 µM | [16] 29.8 µM
not listed: [6] | [11] | [12] | [13] | [14] | [17]
inactive: all other assays above

COc1ccc(CCO)cc1
not listed: [12]
inactive: all other assays above
